# Screening data: PubChem BioAssay, National Center for Advancing Translational Sciences (NCATS)
# FBPA Giardia inh: blocks Giardia fructose-bisphosphate aldolase activity; A8B2U2; purified Giardia FBPA; actives 0.71% (n = 290,000); AID 2451; Potency, µM (series often up to 59.6 µM), without a hit: at the highest dose activity, negative = inhibition, usual class: inhibitors; further: nearly all actives have a fitted effect of over 55% in size
# Target sequence (A8B2U2 whole entry, looked up): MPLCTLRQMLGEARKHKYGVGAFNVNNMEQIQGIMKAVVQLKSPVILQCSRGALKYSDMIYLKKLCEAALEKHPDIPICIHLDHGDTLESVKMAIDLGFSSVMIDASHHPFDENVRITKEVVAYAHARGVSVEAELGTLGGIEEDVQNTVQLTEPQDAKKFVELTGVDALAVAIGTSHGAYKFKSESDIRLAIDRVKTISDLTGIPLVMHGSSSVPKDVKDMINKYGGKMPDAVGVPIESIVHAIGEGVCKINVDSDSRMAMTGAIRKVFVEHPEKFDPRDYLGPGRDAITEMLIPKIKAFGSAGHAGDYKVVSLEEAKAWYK
#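 40 nM FBPA preincubated 10 min at RT with compound (up to 57.5 uM final), then substrate plus GAPDH/TPI/NAD/arsenate coupling and diaphorase/resazurin added. Fluorescence read after 20 min at RT, 525/598 nm.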
# Sm TGR inh: blocks Schistosoma mansoni thioredoxin glutathione reductase | Q962Y6 | purified TGR, DTNB reduction, TNB absorbance 405 nm | Potency, µM (top dose mostly 114 µM), inactives show at the top dose activity change, negative = inhibition, most hits filed as inhibitors | actives 3% (n = 360,000); further: nearly all actives have a fitted effect of over 60% in size
#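 TGR 20 nM + NADPH 100 uM (dispensed conc.), cpd preinc 15 min RT; start with NADPH (500 uM addition) then DTNB (15 mM addition). Kinetic TNB absorbance, 405 nm filter. Four-parameter Hill fit across titration.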
# Tb PYK inh: blocks Trypanosoma brucei pyruvate kinase; TbPYK enzyme, Kinase-Glo Plus ATP luminescence, 45 min; actives 0.12% (n = 410,000); Potency, µM (titrated, usually from 76.8 µM), for inactives: at the top dose activity, negative = inhibition, most hits filed as inhibitors; further: nearly all actives have a fitted effect of over 50% in size
#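 Quantitative HTS: titrated library compounds versus trypanosomal pyruvate kinase in TEA buffer (pH 7.2) containing KCl, MgCl2, BSA and Tween-20. Reactions were initiated with ADP, 130 uM final. Kinase-Glo Plus luminescence was read after 45 min at RT.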
# LmPK inh: inhibitors of Leishmania mexicana pyruvate kinase. Potency, µM (highest dose often 57.5 µM), inactives show at the top dose activity change, negative = inhibition, most hits filed as inhibitors. purified LmPK, Kinase-Glo ATP luminescence, 1 h. actives 0.37% (n = 290,000). Q27686
#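 qHTS format; LmPK 0.1 nM; substrates PEP 0.5 mM and ADP 0.1 mM. One-hour room-temperature incubation, then coupled luciferase luminescence; 0.5 nM enzyme wells mark activation.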
# RE007 growth inh: less growth of the S. pombe RE007 Vpr strain. S. pombe RE007 Vpr strain, BacTiter-Glo ATP luminescence, 24 h. Potency, µM (series often up to 92.2 µM), for the others: top-dose activity change, negative = less growth, hits mostly inhibitors. actives 0.21% (n = 360,000); active means well fitted falling curve with a large enough effect; inconclusive means small, poorly fitted or top-dose-only effect; inactive means no such curve, though single readings can be large or run the other way; further: nearly all actives have a fitted effect of over 50% in size
#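 Fission yeast RE007 carrying one integrated HIV-1 vpr copy, seeded at OD 0.01 in PMG+AL medium with 23 nL pinned compound. Grown 24 h at 30 degrees; viability read by BacTiter-Glo luminescence after 5 min.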
# Starred values were filed as active, the others as inactive; ? = inconclusive; nt = no result given; [ ] = another dose, or the depositor's remark. Most compounds without a hit are left out; they make up all but 3.3% or so of the library. Unless noted, the call rests on the fitted dose curve; in most records, active means well fitted curve in the direction sought with a large enough effect; inconclusive means small, poorly fitted or top-dose-only effect, or another doubt; inactive means no such curve, though single readings can be large; an effect the other way counts as inactive or inconclusive. On the % scale 0 is the no-effect control and ±100 the full control effect; potency means the concentration at half of the fitted maximal effect.
SMILES,FBPA Giardia inh,Sm TGR inh,Tb PYK inh,LmPK inh,RE007 growth inh
COc1ccc(OCC(=O)N/N=C/C(C)=C/c2ccco2)c(Br)c1,nt,40µM*,2%,-1%,-10%
CC(=O)c1ccc(N2C(=O)C3C4C=CC(CC4)C3C2=O)cc1 (stereo unspecified),-2%,12%,8%,4%,-3%
CCC(C)C1C(C#N)=C(N)OC2=C1C(=O)CC(C)(C)C2 (stereo unspecified),-4%,3%,0%,5%,-16%
O=c1cc(CN2CCCc3ccccc32)nc2sccn12,?,28µM*,1%,1%,-2%
COc1ncnc2sc(-c3ccccc3)cc12,4%,-3%,?,13µM*,?
O=C(NC1CCCC1)c1ccc2nc(-c3ccco3)c(-c3ccco3)nc2c1,?,3.2µM*,?,7%,-13%
CC(=O)c1ccc2c(c1)C1C=CCC1C(c1cc3c(cc1Br)OCO3)N2 (stereo unspecified),nt,-30%,-4%,nt,4%
CCOCC(=O)Nc1nnc(COc2ccc(Cl)cc2)s1,3%,-14%,-21%,3%,-17%
Cc1ccc(C(=S)NCS(=O)(=O)c2ccc(C)cc2)cc1,-10%,2.8µM*,4%,9%,4%
c1ccc(CNc2nc3c(-c4ccccc4)nnn3c3ccccc23)cc1,nt,-1%,-1%,nt,nt
C=CCOc1ccc(/C=C(\C#N)C(=O)Nc2ccccn2)cc1OC,7%,0%,-7%,-5%,0%
COC(CN(C(=O)CCl)C(C(=O)NC1CCCCC1)c1ccccc1C)OC (stereo unspecified),-5%,7.1µM*,-8%,-7%,5%
CCn1c(SCC(=O)N/N=C/C=C/c2ccco2)nnc1-c1ccccc1,-10%,35µM*,-28%,-2%,-5%
CC(C(=O)N1CCCc2c1c(=O)oc1ccc(O)cc21)N1CCc2ccccc2C1 (stereo unspecified),-11%,-21%,4%,-6%,8%
O=C1NC(=O)/C(=C\c2ccc(Sc3ccc(Cl)cc3)o2)N1,-5%,50µM*,-9%,0%,-20%
Cc1nc(SCc2ccc(O)c([N+](=O)[O-])c2)c([N+](=O)[O-])[nH]1,?,40µM*,?,?,17%
COc1ccc(N2CCN(C(=O)/C=C/c3ccco3)CC2)cc1,-5%,18µM*,-8%,-6%,-4%
CC(=O)Nc1ccc2c(c1)n(C)c(=O)n2C,-5%,1%,1%,1%,13%
O=C(Nc1nc2ccc(F)cc2s1)c1nc(S(=O)(=O)Cc2ccccc2F)ncc1Cl,nt,?,6%,nt,nt
COC(CN(C(=O)CCl)C(C(=O)NC1CCCC(C)C1C)c1ccc(C)cc1)OC (stereo unspecified),-2%,40µM*,13%,1%,-11%
COc1ccc(CNC(=O)Cn2c(SCC(=O)Nc3ccc(OC)cc3)nc3ccccc32)cc1,nt,-5%,0%,nt,nt
COc1cccc(-c2cc(C(F)(F)F)nc(NCCc3ccccc3)n2)c1,nt,7%,0%,nt,nt
Cc1ccc(S(=O)(=O)NC(CC(=O)N2CCOCC2)c2ccco2)cc1 (stereo unspecified),1%,-3%,-3%,-5%,23%
O=C(OCCN1CCCCC1)c1cccc(Cl)c1,-24%,3%,-3%,-3%,5%
COc1ccc(CCNC(=O)c2ccc(-c3ccc([N+](=O)[O-])cc3)o2)cc1OC,-3%,40µM*,-5%,-2%,-7%
O=C(/C=C/c1ccc([N+](=O)[O-])cc1)c1ccccc(=O)c1O,nt,nt,-7%,nt,-25%
O=C1C2ON(c3ccccc3)C(c3cccnc3)C2C(=O)N1Cc1ccccc1 (stereo unspecified),4%,40µM*,3%,2%,-5%
COc1ccc(C)cc1Cn1c(S(C)(=O)=O)nc2ccccc21,-10%,40µM*,-6%,2%,14%
O=C(Nc1nc(-c2ccco2)c(-c2ccco2)s1)c1ccc(F)cc1F,nt,10µM*,?,nt,80%
NC(=O)C1CCN(C2=C(Cl)C(=O)c3ccccc3C2=O)CC1,?,0.45µM*,0%,-28%,-22%
